Experimental data taken from PubChem BioAssay AID1159580 (chemical genetic matrix, 2015).
Screen size: about 5,500 compounds; about 2,000 (36%) were called active. Roughly 18% stayed inconclusive and do not appear here. Rule as the data show it: active = normalized growth mostly below about 0.91 (no sharp cut-off); inconclusive = no clear call, values can overlap the other calls; inactive = mostly above about 0.92. This is one part of the list.

Assay: chemical genetic growth profiling, strain panel (AID 1159580);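 also: tested at 20 µM; growth read once vehicle control cultures reached saturation at 30 °C; 1 = growth at the plate median or of vehicle wells; lower values mean less growth of the strain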
Conditions: S. cerevisiae deletion strains, growth OD

Measured: normalized growth

O=c1c(-c2cc(O)c(O)c(O)c2)coc2cc(O)c(O)c(O)c12
inactive: locus YAL030W, strain snc1, active compounds read low 0.999 | locus YBL061C, strain skt5, active compounds read low 0.94 | locus YBR009C, strain hhf1, active compounds read low 0.975 | locus YBR021W, strain FUR4, active compounds read low 1.03 | locus YBR171W, strain sec66, active compounds read low 0.991 | locus YBR279W, strain paf1, active compounds read low 0.97 | locus YCL011C, strain gbp2, active compounds read low 0.979 | locus YCL016C, strain dcc1, active compounds read low 0.99 | locus YCL061C, strain MRC1, active compounds read low 0.97 | locus YCL069W, strain vba3, active compounds read low 0.996 | locus YCR088W, strain abp1, active compounds read low 1.03 | locus YDL005C, strain med2, active compounds read low 1.02 | locus YDL040C, strain nat1, active compounds read low 1.02 | locus YDL185W, strain tfp1, active compounds read low 0.944 | locus YDL192W, strain arf1, active compounds read low 0.927 | locus YDR001C, strain nth1, active compounds read low 1.01 | locus YDR101C, strain arx1, active compounds read low 0.918 | locus YDR159W, strain sac3, active compounds read low 0.981 | locus YDR195W, strain ref2 0.993 | locus YDR297W, strain sur2, active compounds read low 0.987 | locus YDR318W, strain mcm21, active compounds read low 0.986 | locus YDR388W, active compounds read low 0.983 | locus YDR392W, strain spt3, active compounds read low 0.899 | locus YDR502C, strain sam2, active compounds read low 0.931 | locus YEL003W, strain gim4, active compounds read low 0.958 | locus YEL037C, strain rad23, active compounds read low 0.937 | locus YEL061C, strain CIN8 (second series), active compounds read low 1 | locus YER016W, strain bim1, active compounds read low 1 | locus YER110C, active compounds read low 1 | locus YER155C, strain BEM2 (second series), active compounds read low 0.935 | locus YER155C, strain BEM2, active compounds read low 0.991 | locus YER167W, strain BCK2, active compounds read low 0.972 | locus YFR010W, strain ubp6, active compounds read low 0.915 | locus YGL078C, strain dbp3, active compounds read low 0.991 | locus YGL167C, strain pmr1, active compounds read low 1 | locus YGL227W, strain vid30, active compounds read low 1.05 | locus YGL240W, strain doc1, active compounds read low 1.04 | locus YGR135W, strain pre9, active compounds read low 0.917 | locus YGR252W, strain gcn5, active compounds read low 0.853 | locus YHR013C, strain ard1, active compounds read low 0.88 | locus YHR030C, strain SLT2, active compounds read low 0.952 | locus YHR094C, strain hxt1, active compounds read low 1.01 | locus YHR200W, strain rpn10, active compounds read low 0.957 | locus YIL073C, strain SPO22, active compounds read low 0.686 | locus YIL125W, strain kgd1, active compounds read low 1 | locus YIR030C, strain dcg1, active compounds read low 1 | locus YJL092W, strain hpr5, active compounds read low 1.01 | locus YJL095W, strain BCK1 (second series), active compounds read low 0.986 | locus YJL115W, strain asf1, active compounds read low 1.01 | locus YJL129C, strain trk1, active compounds read low 1.03 | locus YJL134W, strain LCB3, active compounds read low 0.943 | locus YJL154C, strain vps35, active compounds read low 1.01 | locus YJL164C, strain tpk1, active compounds read low 0.949 | locus YJL166W, strain qcr8, active compounds read low 0.921 | locus YJL168C, strain set2, active compounds read low 0.982
active: locus YAL021C, strain ccr4, active compounds read low 0.719 | locus YAL026C, strain drs2, active compounds read low 0.876 | locus YBR023C, strain chs3, active compounds read low 0.904 | locus YBR229C, strain ROT2, active compounds read low 0.812 | locus YBR231C, strain swc5, active compounds read low 0.826 | locus YCL029C, strain bik1, active compounds read low 0.751 | locus YDL035C, strain GPR1, active compounds read low 0.787 | locus YDL074C, strain BRE1, active compounds read low 0.698 | locus YDL101C, strain DUN1, active compounds read low 0.462 | locus YDL134C, strain PPH21, active compounds read low 0.777 | locus YDR069C, strain doa4, active compounds read low 0.746 | locus YDR137W, strain rgp1, active compounds read low 0.716 | locus YDR162C, strain NBP2, active compounds read low 0.632 | locus YDR334W, strain swr1, active compounds read low 0.879 | locus YDR335W, strain msn5, active compounds read low 0.885 | locus YEL061C, strain CIN8, active compounds read low 0.878 | locus YER015W, strain faa2, active compounds read low 0.919 | locus YER111C, strain swi4, active compounds read low 0.731 | locus YGL086W, strain mad1, active compounds read low 0.923 | locus YGL173C, strain kem1, active compounds read low 0.872 | locus YGL248W, strain PDE1, active compounds read low 0.851 | locus YGL253W, strain hxk2, active compounds read low 0.878 | locus YGR078C, strain PAC10, active compounds read low 0.817 | locus YGR229C, strain SMI1, active compounds read low 0.328 | locus YHR027C, strain rpn1, active compounds read low 0.893 | locus YHR079C, strain IRE1 (second series), active compounds read low 0.922 | locus YHR129C, strain ARP1, active compounds read low 0.869 | locus YHR142W, strain chs7, active compounds read low 0.808 | locus YIL066C, strain RNR3, active compounds read low 0.774 | locus YJL095W, strain BCK1, active compounds read low 0.331 | locus YJL187C, strain SWE1 (second series), active compounds read low 0.282
